Records with an inconclusive call do not appear. A call without a number means that no potency is given here. Active and inactive are the calls of the source. Calls come from the whole dose curve; as a rule, active = well fitted curve in the direction sought with a large enough effect; inconclusive = small, poorly fitted or top-dose-only effect, or another doubt; inactive = no such curve, though single readings can be large; an effect the other way counts as inactive or inconclusive.
tested on: not listed separately; experiment: Validation screen for small molecules that induce DNA re-replication in MCF 10A normal breast cells (AID 463097); conditions: MCF 10A cells, DNA re-replication phenotype imaging; series mostly up to 46.1 µM; note: nearly all actives have a fitted effect of over 60% in size
Outline: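 Image-based qHTS: normal breast cells are incubated with compound for 48 hr, stained with Hoechst, and scanned for total nuclear fluorescence. Compounds raising the fraction of nuclei with elevated DNA content count as re-replication inducers.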

| SMILES | outcome |
| --- | --- |
| Cc1cc(C)c(NC(=O)C[C@H](CC(=O)O)c2cccc3ccccc23)c(C(=O)N2CCC3(CCCC3)CC2)c1 | inactive |
| O=C(NCCNCC(O)COc1ccc(O)cc1)N1CCOCC1 (stereo not given) | inactive |
| C[C@@](Cc1ccc(O)c(O)c1)(NN)C(=O)O | inactive |
| O=c1[nH]c(=O)n([C@H]2C[C@H](O)[C@@H](CO)O2)cc1/C=C/Br | inactive |
| Oc1ccc(/C=C/c2cc(O)cc(O)c2)cc1 | inactive |

tested on: not listed separately; experiment: Quantitative high throughput screen for delayed death inhibitors of the malarial parasite plastid, 48 hour incubation (AID 488752); conditions: Plasmodium falciparum growth; series mostly up to 28.7 µM; note: nearly all actives have a fitted effect of over 65% in size
Outline: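 Erythrocytes infected with firefly luciferase-expressing P. falciparum (2% hematocrit, 0.1% parasitemia) cultured with compound for 48 h at 37 C, 5% CO2, in RPMI 1640/0.5% Albumax. Growth inhibition read as loss of luminescence.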

| SMILES | outcome |
| --- | --- |
| Cc1cc(C)c(NC(=O)C[C@H](CC(=O)O)c2cccc3ccccc23)c(C(=O)N2CCC3(CCCC3)CC2)c1 | inactive |
| O=C(NCCNCC(O)COc1ccc(O)cc1)N1CCOCC1 (stereo not given) | inactive |
| O=c1[nH]c(=O)n([C@H]2C[C@H](O)[C@@H](CO)O2)cc1/C=C/Br | inactive |

molecular target: M-phase phosphoprotein 8 (Homo sapiens) (UniProt Q99549); experiment: qHTS Validation Assay for Inhibitors for MPP8 Chromodomain Interactions with Methylated Histone Tails (AID 488949); conditions: AlphaScreen MPP8 binding to H3K9me3 peptide; series mostly up to 114 µM;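 note: 50 nM MPP8 with 50 nM peptide preformed then compounds added for 30 min; AlphaScreen signal from MPP8 chromodomain bound to biotinylated H3K9me3 peptide; top concentration of the series differs between compounds; nearly all actives have a fitted effect of over 55% in size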
Sequence (Q99549 whole entry, looked up): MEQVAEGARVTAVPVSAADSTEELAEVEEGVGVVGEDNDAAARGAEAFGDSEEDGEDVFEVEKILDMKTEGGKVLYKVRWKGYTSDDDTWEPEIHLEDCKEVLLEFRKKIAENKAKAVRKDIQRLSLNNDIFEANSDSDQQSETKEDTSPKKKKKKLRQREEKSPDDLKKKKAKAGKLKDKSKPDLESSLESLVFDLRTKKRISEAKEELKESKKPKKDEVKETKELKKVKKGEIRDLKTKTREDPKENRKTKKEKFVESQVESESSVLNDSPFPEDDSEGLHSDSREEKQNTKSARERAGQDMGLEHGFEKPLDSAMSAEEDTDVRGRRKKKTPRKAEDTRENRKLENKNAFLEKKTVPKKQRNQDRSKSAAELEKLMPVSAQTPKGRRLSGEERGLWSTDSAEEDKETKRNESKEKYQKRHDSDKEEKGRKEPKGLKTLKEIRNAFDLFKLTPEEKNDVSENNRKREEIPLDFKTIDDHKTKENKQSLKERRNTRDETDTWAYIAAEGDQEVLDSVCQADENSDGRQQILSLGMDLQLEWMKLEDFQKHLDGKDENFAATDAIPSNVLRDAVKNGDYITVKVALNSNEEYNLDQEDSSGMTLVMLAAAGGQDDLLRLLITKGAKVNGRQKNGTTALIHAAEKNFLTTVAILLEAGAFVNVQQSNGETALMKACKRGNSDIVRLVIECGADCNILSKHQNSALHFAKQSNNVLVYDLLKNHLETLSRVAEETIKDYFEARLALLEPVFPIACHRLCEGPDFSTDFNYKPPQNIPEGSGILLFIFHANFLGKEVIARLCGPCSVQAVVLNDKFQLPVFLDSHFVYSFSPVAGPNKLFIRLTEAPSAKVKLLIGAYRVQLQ
Outline: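 50 nM MPP8 + 50 nM b-H3K9me3 peptide, PBS pH 7.4/0.01% Tween-20, 30 min RT; + cpd 30 min RT; + AlphaScreen donor/Ni-chelate acceptor beads 10 ug/mL final, 30 min dark; luminescence read.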

| SMILES | outcome |
| --- | --- |
| Cc1cc(C)c(NC(=O)C[C@H](CC(=O)O)c2cccc3ccccc23)c(C(=O)N2CCC3(CCCC3)CC2)c1 | inactive |
| O=C(NCCNCC(O)COc1ccc(O)cc1)N1CCOCC1 (stereo not given) | inactive |
| C[C@@](Cc1ccc(O)c(O)c1)(NN)C(=O)O | inactive |
| O=c1[nH]c(=O)n([C@H]2C[C@H](O)[C@@H](CO)O2)cc1/C=C/Br | inactive |
| Oc1ccc(/C=C/c2cc(O)cc(O)c2)cc1 | inactive |

molecular target: Transient receptor potential cation channel subfamily V member 1 (Homo sapiens) (UniProt Q8NER1); experiment: HTS Assay for Compounds that Act as Enhancers of the Vanilloid Receptor 1 (AID 488979); conditions: TRPV1-expressing cells, enhancer of channel activity, stimulated with capsaicin at EC20; series mostly up to 41.7 µM
Sequence (Q8NER1 whole entry, looked up): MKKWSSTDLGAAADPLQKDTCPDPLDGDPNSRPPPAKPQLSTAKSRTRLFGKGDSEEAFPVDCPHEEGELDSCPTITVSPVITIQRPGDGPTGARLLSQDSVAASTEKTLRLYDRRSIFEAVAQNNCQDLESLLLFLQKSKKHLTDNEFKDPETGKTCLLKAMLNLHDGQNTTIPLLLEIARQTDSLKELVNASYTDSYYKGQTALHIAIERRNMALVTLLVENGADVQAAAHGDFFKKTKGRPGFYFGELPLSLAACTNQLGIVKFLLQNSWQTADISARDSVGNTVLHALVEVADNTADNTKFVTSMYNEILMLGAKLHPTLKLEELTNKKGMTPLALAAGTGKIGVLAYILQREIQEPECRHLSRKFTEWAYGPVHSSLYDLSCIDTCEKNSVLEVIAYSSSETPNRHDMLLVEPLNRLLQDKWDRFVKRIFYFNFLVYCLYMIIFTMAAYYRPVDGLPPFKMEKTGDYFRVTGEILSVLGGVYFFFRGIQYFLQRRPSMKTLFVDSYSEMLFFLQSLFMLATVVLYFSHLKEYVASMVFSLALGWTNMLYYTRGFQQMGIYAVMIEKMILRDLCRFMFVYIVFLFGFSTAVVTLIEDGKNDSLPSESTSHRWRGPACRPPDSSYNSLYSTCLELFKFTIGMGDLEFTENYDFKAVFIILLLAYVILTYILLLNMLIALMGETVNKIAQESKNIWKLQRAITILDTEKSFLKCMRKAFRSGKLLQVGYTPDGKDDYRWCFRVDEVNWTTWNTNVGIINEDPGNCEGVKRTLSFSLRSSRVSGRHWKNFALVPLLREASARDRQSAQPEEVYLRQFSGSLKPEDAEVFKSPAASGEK
Outline: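 TRPV1 cells loaded with Fluo-8 calcium dye; compound added and Ca2+ signal (ex 480/em 520 nm) followed 3 min, then capsaicin at EC20 added and read 2 more min to detect enhancement.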

| SMILES | outcome |
| --- | --- |
| Cc1cc(C)c(NC(=O)C[C@H](CC(=O)O)c2cccc3ccccc23)c(C(=O)N2CCC3(CCCC3)CC2)c1 | inactive |
| O=C(NCCNCC(O)COc1ccc(O)cc1)N1CCOCC1 (stereo not given) | inactive |
| C[C@@](Cc1ccc(O)c(O)c1)(NN)C(=O)O | inactive |
| O=c1[nH]c(=O)n([C@H]2C[C@H](O)[C@@H](CO)O2)cc1/C=C/Br | inactive |
| Oc1ccc(/C=C/c2cc(O)cc(O)c2)cc1 | inactive |

molecular target: Thyrotropin receptor (Homo sapiens) (UniProt P16473); experiment: qHTS Assay for Antagonists of the Thyroid Stimulating Hormone Receptor (AID 488980); conditions: TSHR-expressing cells, cAMP antagonist read-out; series mostly up to 57.5 µM
Sequence (P16473 whole entry, looked up): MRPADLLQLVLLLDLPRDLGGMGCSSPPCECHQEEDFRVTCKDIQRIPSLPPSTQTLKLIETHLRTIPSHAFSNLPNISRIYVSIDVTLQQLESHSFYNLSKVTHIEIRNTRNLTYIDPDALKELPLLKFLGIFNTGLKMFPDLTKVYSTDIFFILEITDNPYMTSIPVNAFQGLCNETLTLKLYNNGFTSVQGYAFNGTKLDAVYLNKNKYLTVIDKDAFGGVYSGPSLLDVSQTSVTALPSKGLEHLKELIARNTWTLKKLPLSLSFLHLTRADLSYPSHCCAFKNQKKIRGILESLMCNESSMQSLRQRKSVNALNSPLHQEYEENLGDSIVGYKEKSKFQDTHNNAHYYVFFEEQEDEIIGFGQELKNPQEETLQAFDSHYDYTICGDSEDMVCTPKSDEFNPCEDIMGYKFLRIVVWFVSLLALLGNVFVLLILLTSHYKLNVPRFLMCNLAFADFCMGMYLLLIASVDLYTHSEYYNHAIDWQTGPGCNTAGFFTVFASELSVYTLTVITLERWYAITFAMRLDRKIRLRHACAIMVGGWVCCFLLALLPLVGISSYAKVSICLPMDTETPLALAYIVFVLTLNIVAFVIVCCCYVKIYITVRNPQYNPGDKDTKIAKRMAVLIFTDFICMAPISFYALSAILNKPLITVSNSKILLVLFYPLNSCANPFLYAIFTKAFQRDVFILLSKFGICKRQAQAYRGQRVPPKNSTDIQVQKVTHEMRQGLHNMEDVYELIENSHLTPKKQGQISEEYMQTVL
Outline: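 Readout is cAMP by HTRF competition between cellular cAMP and cAMP-d2 for a cryptate-labelled antibody. Antagonism was assessed in TSHR-transfected HEK293 cells stimulated with 4 nM TSH (EC80, final) in the presence of RO 20-1724.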

| SMILES | outcome |
| --- | --- |
| Cc1cc(C)c(NC(=O)C[C@H](CC(=O)O)c2cccc3ccccc23)c(C(=O)N2CCC3(CCCC3)CC2)c1 | inactive |
| O=C(NCCNCC(O)COc1ccc(O)cc1)N1CCOCC1 (stereo not given) | inactive |
| C[C@@](Cc1ccc(O)c(O)c1)(NN)C(=O)O | inactive |
| O=c1[nH]c(=O)n([C@H]2C[C@H](O)[C@@H](CO)O2)cc1/C=C/Br | inactive |
| Oc1ccc(/C=C/c2cc(O)cc(O)c2)cc1 | inactive |

molecular target: ATP-dependent 6-phosphofructokinase (Trypanosoma brucei brucei) (UniProt O15648); experiment: qHTS Assay to Find Inhibitors of T. brucei phosphofructokinase: hit validation (AID 492961);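 note: luminescence reports ADP formed as PFK phosphorylates fructose-6-phosphate with ATP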; conditions: T. brucei PFK, ADP-Glo luminescence; series mostly up to 51.4 µM
Sequence (O15648 whole entry, looked up): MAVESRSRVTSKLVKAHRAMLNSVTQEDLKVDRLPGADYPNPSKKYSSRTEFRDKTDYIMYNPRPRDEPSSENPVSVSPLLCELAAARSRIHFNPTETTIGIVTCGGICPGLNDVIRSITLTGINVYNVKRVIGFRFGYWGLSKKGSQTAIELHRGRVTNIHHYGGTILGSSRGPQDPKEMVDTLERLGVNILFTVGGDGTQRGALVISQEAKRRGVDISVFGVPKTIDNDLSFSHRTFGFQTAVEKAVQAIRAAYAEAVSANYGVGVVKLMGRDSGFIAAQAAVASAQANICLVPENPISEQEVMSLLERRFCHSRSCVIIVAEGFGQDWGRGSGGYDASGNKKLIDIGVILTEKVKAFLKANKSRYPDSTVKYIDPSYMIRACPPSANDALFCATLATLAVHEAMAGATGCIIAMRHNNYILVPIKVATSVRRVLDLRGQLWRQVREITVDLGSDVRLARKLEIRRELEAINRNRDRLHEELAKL
Outline: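 Inhibition of parasite PFK is measured as reduced ADP formation, quantified via luciferase after ATP depletion. Assay used 0.1 mM ATP, 0.5 mM F6P, 1.25 nM enzyme, 45 min incubation.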

| SMILES | Potency |
| --- | --- |
| CC(C)CCC[C@@H](C)[C@H]1CC[C@H]2[C@@H]3CC=C4C[C@@H](O)CC[C@]4(C)[C@H]3CC[C@]12C | inactive |
| CN1CCCC(CN2c3ccccc3Sc3ccccc32)C1 (stereo not given) | inactive |
| O=C(O)/C=C/C(=O)Nc1ccc(S(=O)(=O)Nc2nccs2)cc1 | inactive |
| O=C(OCc1ccccc1)c1ccc(O)cc1 | inactive |
| Cc1cc(C)c(NC(=O)C[C@H](CC(=O)O)c2cccc3ccccc23)c(C(=O)N2CCC3(CCCC3)CC2)c1 | inactive |
| O=C(Nc1ccc(O)cc1)c1ccccc1O | inactive |
| Cc1cccc(C)c1NC(=O)C1CCCCN1C (stereo not given) | inactive |
| CN(C)C=Nc1c(I)cc(I)c(CCC(=O)O)c1I | inactive |
| CC(C)[C@@H](N)C(=O)O | inactive |
| O=C1N=C2SCCN2C(=O)C1Cc1ccc(Cl)cc1 (stereo not given) | inactive |
| O=C1CCC(=O)N1CO | inactive |
| CC(CNC(=O)c1cccnc1)NC(=O)c1cccnc1 (stereo not given) | inactive |
| Oc1cc(O)cc(O)c1 | inactive |
| COc1ccc(C(=O)CCC(=O)O)c2ccccc12 | inactive |
| CCCCCCCCCCCCCC(=O)OCC(COP(=O)([O-])OCC[N+](C)(C)C)OC(=O)CCCCCCCCCCCCC (stereo not given) | inactive |
| O=C(CCCCCCCCCCCCC1CCCC1)Nc1ccc(S(=O)(=O)c2ccc(NC(=O)CCCCCCCCCCCCC3CCCC3)cc2)cc1 | inactive |
| CCCCCCCCCCCCCCCCOCCOCCOCCOCCOCCOCCOCCOCCOCCOCCOCCOCCOCCOCCOCCOCCOCCOCCOCCOCCO | inactive |
| CC(/C=C/C=C(\C)C(=O)O[C@@H]1O[C@H](CO[C@@H]2O[C@H](CO)[C@@H](O)[C@H](O)[C@H]2O)[C@@H](O)[C@H](O)[C@H]1O)=C\C=C\C=C(C)\C=C\C=C(/C)C(=O)O[C@@H]1O[C@H](CO[C@@H]2O[C@H](CO)[C@@H](O)[C@H](O)[C@H]2O)[C@@H](O)[C@H](O)[C@H]1O | inactive |
| COC(=O)CC[C@H](N)C(=O)O | inactive |
| CC/C(=C(/CC)c1ccc(OP(=O)(O)O)cc1)c1ccc(OP(=O)(O)O)cc1 | inactive |
| CCOC(C)OCC | inactive |
| C[C@H](CCCC(C)(C)O)[C@H]1CC[C@H]2[C@@H]3CC=C4C[C@@H](O)CC[C@]4(C)[C@H]3CC[C@]12C | inactive |

Reference: PubChem BioAssay (NCATS)
